Measured values published in PubChem BioAssay (NCATS).
Results filed as inconclusive are left out. The source made the active and inactive calls. Unless noted, the call rests on the fitted dose curve; in most records, active means well fitted curve in the direction sought with a large enough effect; inconclusive means small, poorly fitted or top-dose-only effect, or another doubt; inactive means no such curve, though single readings can be large; an effect the other way counts as inactive or inconclusive.

Experiments:
[1] = target: Guanine nucleotide-binding protein G(i) subunit alpha-1 (Homo sapiens) (UniProt P63096); experiment: qHTS Assay for Inhibitors of RGS12 GoLoco Motif Activity (Green Fluorophore) (AID 879); conditions: Galphai1/FITC-RGS12 GoLoco peptide, fluorescence polarization; series mostly up to 57.1 µM;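 further: negative values mean loss of peptide binding seen as reduced polarization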
Guanine nucleotide-binding protein G(i) subunit alpha-1 (Homo sapiens), sequence (P63096 whole entry, looked up): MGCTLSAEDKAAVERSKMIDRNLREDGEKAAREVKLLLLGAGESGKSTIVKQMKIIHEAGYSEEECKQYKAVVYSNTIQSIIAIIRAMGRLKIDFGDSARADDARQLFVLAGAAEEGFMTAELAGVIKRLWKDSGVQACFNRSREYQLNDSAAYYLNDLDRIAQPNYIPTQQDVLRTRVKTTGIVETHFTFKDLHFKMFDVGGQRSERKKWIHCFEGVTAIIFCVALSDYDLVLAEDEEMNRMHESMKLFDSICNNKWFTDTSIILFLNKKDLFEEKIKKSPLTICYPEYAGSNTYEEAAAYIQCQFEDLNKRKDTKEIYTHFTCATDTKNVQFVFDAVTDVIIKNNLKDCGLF
Outline: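 A drop in FITC polarization marked displacement of the FITC-tagged RGS12 GoLoco peptide (10 nM) from Gαi1 (50 nM). Compounds were incubated 10 min at room temperature in Tris pH 7.5 buffer containing 150 mM NaCl, 0.1 mM GDP and 0.05% NP40; unlabeled peptide titration served as control.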

[2] = target: Pyruvate kinase PKM (Homo sapiens) (UniProt P14618); experiment: qHTS Assay for Activators of Human Muscle Pyruvate Kinase (AID 954; active means well fitted curve in the direction sought with a large enough effect, not every such curve was filed as active); conditions: purified human muscle pyruvate kinase, luciferase-coupled luminescence, 1 h; series mostly up to 57.5 µM
Pyruvate kinase PKM (Homo sapiens), sequence (P14618 whole entry, looked up): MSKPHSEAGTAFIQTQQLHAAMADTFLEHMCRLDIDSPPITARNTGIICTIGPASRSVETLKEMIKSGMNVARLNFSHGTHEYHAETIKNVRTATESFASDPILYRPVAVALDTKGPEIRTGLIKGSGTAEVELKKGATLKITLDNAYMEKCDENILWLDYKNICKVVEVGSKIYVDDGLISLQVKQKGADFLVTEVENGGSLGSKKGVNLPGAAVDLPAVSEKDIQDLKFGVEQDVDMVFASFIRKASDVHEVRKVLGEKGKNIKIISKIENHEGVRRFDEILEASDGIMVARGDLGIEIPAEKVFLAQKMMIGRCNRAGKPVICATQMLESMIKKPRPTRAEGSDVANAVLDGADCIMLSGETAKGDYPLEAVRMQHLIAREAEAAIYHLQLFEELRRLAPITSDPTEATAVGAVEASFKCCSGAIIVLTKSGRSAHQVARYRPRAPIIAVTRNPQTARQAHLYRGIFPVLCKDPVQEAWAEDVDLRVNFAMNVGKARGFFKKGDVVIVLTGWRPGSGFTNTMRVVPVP
Outline: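 Compound pinned into substrate mix (0.5 mM PEP, 0.1 mM ADP), then 0.1 nM PKM2 added; 1 h, RT. Stop/detection luciferase reagent added, luminescence read. Normalized to no-inhibition and no-enzyme or reference-inhibitor controls.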

[3] = S16 Schwann cell viability assay (CellTiter-Glo assay) (AID 624031); conditions: S16 rat Schwann cells viability, 24 h; series mostly up to 25.7 µM;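 further: native untransfected S16 rat Schwann cells; cellular ATP luminescence as a viability measure; nearly all actives have a fitted effect of over 70% in size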
Outline: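 Parental S16 cells, 24 h compound, 37 °C. ATP-luminescence viability; DMSO = 0% activity, empty wells as reference; curves classified by fit quality and efficacy.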

[4] = system: ATS189; experiment: qHTS profiling for inhibitors of Plasmodium falciparum proliferation (AID 504749); further: nearly all actives have a fitted effect of over 60% in size; conditions: P. falciparum in erythrocytes, SYBR Green DNA, 72 h; series mostly up to 12.8 µM
Outline: (§1)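 In a 72 h erythrocytic culture (37 C, humidified, 5% CO2) at 2.5% hematocrit and 0.3% starting parasitemia, compounds were tested; SYBR Green I in detergent lysis buffer stained parasite DNA overnight.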

[5] = system: CP185; experiment: as above; conditions: P. falciparum in erythrocytes, SYBR Green DNA, 72 h; series mostly up to 12.8 µM
Outline: as §1

[6] = system: CP191; experiment: as above; conditions: P. falciparum in erythrocytes, SYBR Green DNA, 72 h; series mostly up to 12.8 µM
Outline: as §1

[7] = system: CP201; experiment: as above; conditions: P. falciparum in erythrocytes, SYBR Green DNA, 72 h; series mostly up to 12.8 µM
Outline: as §1

[8] = system: CP247; experiment: as above; conditions: P. falciparum in erythrocytes, SYBR Green DNA, 72 h; series mostly up to 12.8 µM
Outline: as §1

[9] = system: CP250; experiment: as above; conditions: P. falciparum in erythrocytes, SYBR Green DNA, 72 h; series mostly up to 12.8 µM
Outline: as §1

[10] = system: CP256; experiment: as above; conditions: P. falciparum in erythrocytes, SYBR Green DNA, 72 h; series mostly up to 12.8 µM
Outline: as §1

[11] = system: CP262; experiment: as above; conditions: P. falciparum in erythrocytes, SYBR Green DNA, 72 h; series mostly up to 12.8 µM
Outline: as §1

[12] = system: CP325; experiment: as above; conditions: P. falciparum in erythrocytes, SYBR Green DNA, 72 h; series mostly up to 12.8 µM
Outline: as §1

[13] = system: CP329; experiment: as above; conditions: P. falciparum in erythrocytes, SYBR Green DNA, 72 h; series mostly up to 12.8 µM
Outline: as §1

[14] = system: Dd2; experiment: as above; conditions: P. falciparum in erythrocytes, SYBR Green DNA, 72 h; series mostly up to 12.8 µM
Outline: as §1

[15] = system: JCK; experiment: as above; conditions: P. falciparum in erythrocytes, SYBR Green DNA, 72 h; series mostly up to 12.8 µM
Outline: as §1

[16] = system: N140; experiment: as above; conditions: P. falciparum in erythrocytes, SYBR Green DNA, 72 h; series mostly up to 12.8 µM
Outline: as §1

[17] = system: PC15; experiment: as above; conditions: P. falciparum in erythrocytes, SYBR Green DNA, 72 h; series mostly up to 12.8 µM
Outline: as §1

[18] = system: PC49; experiment: as above; conditions: P. falciparum in erythrocytes, SYBR Green DNA, 72 h; series mostly up to 12.8 µM
Outline: as §1

[19] = system: SC27B; experiment: as above; conditions: P. falciparum in erythrocytes, SYBR Green DNA, 72 h; series mostly up to 12.8 µM
Outline: as §1

[20] = system: TAB113; experiment: as above; conditions: P. falciparum in erythrocytes, SYBR Green DNA, 72 h; series mostly up to 12.8 µM
Outline: as §1

Measured: Potency

C[C@@](N)(Cc1ccc(O)cc1)C(=O)O
inactive: [1] | [2]

CC1=C(C(=O)O)N2C(=O)[C@@H](NC(=O)[C@@H](N)c3ccccc3)[C@@H]2SC1
inactive: [1] | [2]

C[N+]1(C)CCC[C@@H](OC(=O)C(O)(c2ccccc2)c2ccccc2)C1
not listed: [1] | [2]
inactive: all other assays above
